# Source: the supplement of paper PMC8728848
# Only a selection was taken, and the strongest signals are over-represented in it overall.
# How the values were obtained:
# Experiment in all cases: glycan array binding signal (z-score within array); higher = stronger binding
# Settings in all cases: glycan notation: IUPAC condensed, linker removed
# [1] = biological target: Fuc(a1-2)Gal(b1-4)GlcNAc(b1-3)[Fuc(a1-2)Gal(b1-4)GlcNAc(b1-6)]GalNAc
# How it was run: (§1)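 Negative Z-scores can be read as non-binding. The Z-score is calculated within each array and then averaged across arrays of one protein sequence at different concentrations or buffers and across linkers. Arrays, 3228 in all, were curated from the Consortium for Functional Glycomics database and kept only where the protein sequence was available.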
# [2] = biological target: Fuc(a1-2)Gal6S(b1-3)GlcNAc
# How it was run: as §1
# [3] = biological target: Fuc(a1-2)[GalNAc(a1-3)]Gal(b1-3)GlcNAc(b1-2)Man(a1-3)[Fuc(a1-2)[GalNAc(a1-3)]Gal(b1-3)GlcNAc(b1-2)Man(a1-6)]Man(b1-4)GlcNAc(b1-4)[Fuc(a1-6)]GlcNAc
# How it was run: as §1
# [4] = biological target: Fuc(a1-2)[GalNAc(a1-3)]Gal(b1-4)GlcNAc
# How it was run: as §1
# [5] = biological target: Fuc(a1-3)GlcNAc
# How it was run: as §1
# [6] = biological target: Fuc(a1-3)[Gal(b1-4)]GlcNAc(b1-3)Gal(b1-4)[Fuc(a1-3)]GlcNAc
# How it was run: as §1
# [7] = biological target: Fuc(a1-3)[Gal(b1-4)]GlcNAc6S
# How it was run: as §1
# [8] = biological target: Gal(a1-3)[Gal(a1-4)]Gal(b1-4)GlcNAc
# How it was run: as §1
# [9] = biological target: Gal(b1-3)Gal
# How it was run: as §1
# [10] = biological target: Gal(b1-3)GlcNAc
# How it was run: as §1
# [11] = biological target: Gal(b1-3)GlcNAc(b1-2)Man(a1-3)[Gal(b1-3)GlcNAc(b1-2)Man(a1-6)]Man(b1-4)GlcNAc(b1-4)[Fuc(a1-6)]GlcNAc
# How it was run: as §1
# [12] = biological target: Gal(b1-3)GlcNAc(b1-3)Gal(b1-4)Glc
# How it was run: as §1
# [13] = biological target: Gal(b1-3)GlcNAc(b1-6)GalNAc
# How it was run: as §1
# [14] = biological target: Gal(b1-3)GlcNAc(b1-6)[Gal(b1-3)]GalNAc
# How it was run: as §1
# [15] = biological target: Gal(b1-3)[GlcNAc(b1-6)]GalNAc
# How it was run: as §1
# [16] = biological target: Gal(b1-4)GlcNAc(b1-2)Man(a1-3)[Gal(b1-4)GlcNAc(b1-2)Man(a1-6)][GlcNAc(b1-4)]Man(b1-4)GlcNAc(b1-4)[Fuc(a1-6)]GlcNAc
# How it was run: as §1
# [17] = biological target: Gal(b1-4)GlcNAc(b1-2)[Gal(b1-4)GlcNAc(b1-4)]Man(a1-3)[Gal(b1-4)GlcNAc(b1-2)Man(a1-6)]Man(b1-4)GlcNAc(b1-4)GlcNAc
# How it was run: as §1
# [18] = biological target: Gal(b1-4)GlcNAc(b1-3)Gal(b1-4)GlcNAc(b1-2)Man(a1-3)[Gal(b1-4)GlcNAc(b1-3)Gal(b1-4)GlcNAc(b1-2)Man(a1-6)]Man(b1-4)GlcNAc(b1-4)GlcNAc
# How it was run: as §1
# [19] = biological target: Gal(b1-4)GlcNAc(b1-3)Gal(b1-4)GlcNAc(b1-3)Gal(b1-4)GlcNAc(b1-2)Man(a1-3)[Gal(b1-4)GlcNAc(b1-3)Gal(b1-4)GlcNAc(b1-3)Gal(b1-4)GlcNAc(b1-2)Man(a1-6)]Man(b1-4)GlcNAc(b1-4)GlcNAc
# How it was run: as §1
# [20] = biological target: Gal(b1-4)GlcNAc(b1-3)Gal(b1-4)GlcNAc(b1-3)Gal(b1-4)GlcNAc(b1-2)[Gal(b1-4)GlcNAc(b1-3)Gal(b1-4)GlcNAc(b1-3)Gal(b1-4)GlcNAc(b1-6)]Man(a1-6)[Gal(b1-4)GlcNAc(b1-3)Gal(b1-4)GlcNAc(b1-3)Gal(b1-4)GlcNAc(b1-2)Man(a1-3)]Man(b1-4)GlcNAc(b1-4)[Fuc(a1-6)]GlcNAc
# How it was run: as §1
# [21] = biological target: Gal(b1-4)GlcNAc(b1-3)Gal(b1-4)GlcNAc(b1-3)Gal(b1-4)GlcNAc(b1-3)Gal(b1-4)GlcNAc(b1-2)Man(a1-3)[Gal(b1-4)GlcNAc(b1-3)Gal(b1-4)GlcNAc(b1-3)Gal(b1-4)GlcNAc(b1-3)Gal(b1-4)GlcNAc(b1-2)Man(a1-6)]Man(b1-4)GlcNAc(b1-4)[Fuc(a1-6)]GlcNAc
# How it was run: as §1
# [22] = biological target: Gal(b1-4)GlcNAc(b1-3)Gal(b1-4)GlcNAc(b1-3)[Gal(b1-4)GlcNAc(b1-3)Gal(b1-4)GlcNAc(b1-6)]GalNAc
# How it was run: as §1
# [23] = biological target: Gal(b1-4)GlcNAc(b1-3)Gal(b1-4)GlcNAc(b1-6)[Gal(b1-3)]GalNAc
# How it was run: as §1
# [24] = biological target: Gal(b1-4)GlcNAc(b1-3)[GlcNAc(b1-6)]Gal(b1-4)GlcNAc
# How it was run: as §1
# [25] = biological target: Gal3S(b1-4)[Fuc(a1-3)]GlcNAc6S
# How it was run: as §1
# [26] = biological target: Gal6P(b1-4)GlcNAc
# How it was run: as §1
# [27] = biological target: GlcA3S(b1-3)Gal(b1-4)GlcNAc(b1-2)Man
# How it was run: as §1
# [28] = biological target: GlcNAc(a1-4)Gal(b1-4)GlcNAc(b1-3)Gal(b1-4)[Fuc(a1-3)]GlcNAc(b1-3)Gal(b1-4)[Fuc(a1-3)]GlcNAc
# How it was run: as §1
# [29] = biological target: GlcNAc(b1-3)Gal(b1-4)GlcNAc(b1-2)[GlcNAc(b1-3)Gal(b1-4)GlcNAc(b1-6)]Man(a1-6)[GlcNAc(b1-3)Gal(b1-4)GlcNAc(b1-2)Man(a1-3)]Man(b1-4)GlcNAc(b1-4)GlcNAc
# How it was run: as §1
# [30] = biological target: GlcNAc(b1-3)Gal(b1-4)GlcNAc(b1-3)Gal(b1-4)GlcNAc
# How it was run: as §1
binder,measurement,setting,value
"MPA (Maclura pomifera), P18674 (protein) GVTFDDGAYTGIREINFEYNSETAIGGLRVTYDLNGMPFVAEDHKSFITGFKPVKISLEFPSEYIVEVSGYVGKVEGYTVIRSLTFKTNKQTYGPYGVTNGTPFSLPIENGLIVGFKGSIGYWLDYFSIYLSL",glycan array binding signal (z-score),[1],-0.236
same,glycan array binding signal (z-score),[2],-0.247
same,glycan array binding signal (z-score),[3],-0.363
same,glycan array binding signal (z-score),[4],-0.227
same,glycan array binding signal (z-score),[5],-0.164
same,glycan array binding signal (z-score),[6],-0.148
same,glycan array binding signal (z-score),[7],0.042
same,glycan array binding signal (z-score),[8],-0.119
same,glycan array binding signal (z-score),[9],-0.079
same,glycan array binding signal (z-score),[10],-0.201
same,glycan array binding signal (z-score),[11],-0.074
same,glycan array binding signal (z-score),[12],-0.157
same,glycan array binding signal (z-score),[13],-0.363
same,glycan array binding signal (z-score),[14],-0.291
same,glycan array binding signal (z-score),[15],-0.112
same,glycan array binding signal (z-score),[16],-0.26
same,glycan array binding signal (z-score),[17],-0.046
same,glycan array binding signal (z-score),[18],3.21
same,glycan array binding signal (z-score),[19],8.11
same,glycan array binding signal (z-score),[20],2.44
same,glycan array binding signal (z-score),[21],4.26
same,glycan array binding signal (z-score),[22],4
same,glycan array binding signal (z-score),[23],2.93
same,glycan array binding signal (z-score),[24],-0.172
same,glycan array binding signal (z-score),[25],-0.226
same,glycan array binding signal (z-score),[26],-0.561
same,glycan array binding signal (z-score),[27],-0.571
same,glycan array binding signal (z-score),[28],-0.148
same,glycan array binding signal (z-score),[29],5.1
same,glycan array binding signal (z-score),[30],-0.233
